We go through 40 compounds from PubChem BioAssay (Tox21).

Results filed as inconclusive are left out. Where a call stands in place of a potency, no number is given. The source made the active and inactive calls. The call rests on the fitted dose curve; in most records, active means well fitted activation curve with a large enough effect in the repeat runs; inconclusive means weak or mixed curves, or effect the other way; inactive means no such curve, though single readings can be large or run the other way.
Potency means the concentration at half of the fitted maximal effect.

This experiment is described as follows: qHTS assay to identify small molecule agonists of the estrogen related receptor signaling pathway with the pleiotropic PPARgamma coactivator (PGC) from Tox21 10K library (AID 1224842). Further: nearly all actives have a fitted effect of over 15% in size. The note with it: PGC/ERR reporter cell line, luciferase ONE-Glo, 18 h; series mostly up to 92.4 µM. The source says: National Center for Advancing Translational Sciences [NCATS] NIH Chemical Genomics Center [NCGC] U.S. Environmental Protection Agency [EPA] National Institutes of Environmental Health Sciences [NIEHS] National Toxicology Program [NTP] Assay overview: Estrogen related receptors (ERRs), the first orphan nuclear receptors discovered, play an important role in the control of cellular energy metabolism. ERRs are required for high-energy production in response to the environmental challenges. The pleiotropic PPARgamma coactivator (PGC) is a major partner of ERR and a key regulator in energy homeostasis. Together they have been implicated in the etiology of metabolic disorders such as Type 2 diabetes and metabolic syndrome. ERR-alpha was also identified as an adverse marker for breast cancer progression; ERR-alpha-positive tumors have a poor prognosis. To screen and to identify environmental compounds that perturb the PGC/ERR signaling pathways could provide valuable information for potential therapeutic or preventive measures in the treatment of metabolic disease. For identifying PGC/ERR agonists, PGC/ERR cell line (provided by NTP) has been used to screen Tox21 10K library.
Assay Protocol Summary: The PGC/ERR cells were dispensed at 2,000 cells/5 ul/well in 1536-well white plates using a Multidrop dispenser. After the assay plates were incubated at a 37 C/5% CO2 incubator for 6 hours, 23 nL of compounds dissolved in DMSO, positive and negative controls or DMSO only was transferred to the assay plate by a pin tool. The plates were incubated at 37 C for 18 hours. 4 ul/well of One-Glo reagent was added into the assay plates using a Flying Reagent Dispenser. After 30-minute incubation at room temperature, the luminescence intensity in the plates was measured using a ViewLux plate reader.
With `CN[C@H]1CC[C@@H](c2ccc(Cl)c(Cl)c2)c2ccc(S(N)(=O)=O)cc21`, the Potency entry was “inactive”.

For `COc1cc(OC)nc(NC(=O)NS(=O)(=O)Nc2ccccc2C(=O)N(C)C)n1`, the Potency result is “inactive”. To `CCCCCc1ccc(O)cc1` belongs “inactive”; to `C1CCSC1`, “inactive”. Next, `Brc1cc(Br)cc(Br)c1`: “inactive”. Regarding `CN(C)CCOc1ccc(/C(=C(/CCCl)c2ccccc2)c2ccccc2)cc1`, the Potency entry is “inactive”. As for `O=C1OC2(c3ccccc31)c1ccc(O)c(Br)c1Oc1c2ccc(O)c1Br`, the Potency result was “inactive”. As to `C=CCc1cc(S(=O)(=O)c2ccc(O)c(CC=C)c2)ccc1O`, the Potency entry was “inactive”.

Turning to `CCCCCCCCOC(=O)c1cc(O)c(O)c(O)c1`, the Potency result is “inactive”. Next, `COc1cccc(-c2ccc(/C=C\CN3CCCCCC3)cc2Cl)c1`: “inactive”; `CCCC(C)C=O` (stereo not given): “inactive”; `c1ccc(-c2ccc(C(c3ccccc3)n3ccnc3)cc2)cc1` (stereo not given): “inactive”. Next, `CCC1(C)C(=O)N(Cl)C(=O)N1Cl` (stereo not given): “inactive”; `CCCCCCCCCCCCCCCCC(C(=O)O)C(O)(CC(=O)O)C(=O)O` (stereo not given): “inactive”; `C[C@H]1O[C@@H](O[C@H]2CC[C@@]3(C)[C@H](CC[C@@H]4[C@@H]3C[C@@H](O)[C@]3(C)[C@@H](C5=CC(=O)OC5)CC[C@]43O)C2)C[C@H](O)[C@@H]1O[C@H]1C[C@H](O)[C@H](O[C@H]2C[C@H](O)[C@H](O[C@@H]3O[C@H](CO)[C@@H](O)[C@H](O)[C@H]3O)[C@@H](C)O2)[C@@H](C)O1`: “inactive”. As to `N#CCCOCCC#N`, the Potency entry is “inactive”.

As for `CCN(CC)c1ccc(C=O)c(O)c1`, the Potency entry is “inactive”. On to `CCOC(=O)C1=NN(c2ccc(Cl)cc2Cl)C(C)(C(=O)OCC)C1` (stereo not given), for which the Potency result is “inactive”. As to `NC(=O)c1ccccc1Cl`, the Potency result was “inactive”. For the compound `Nc1ccc2c(S(=O)(=O)O)cccc2c1S(=O)(=O)O`, the Potency entry was “inactive”. To `N#Cc1nc(Cl)c(Cl)c(Cl)c1Cl` belongs “inactive”; to `CCc1c(C)cc(N)c(CC)c1N`, “inactive”; to `C=CC(=O)O[C@H]1C[C@@H]2CC[C@@]1(C)C2(C)C`, “inactive”. Next, `Clc1nc(C(Cl)(Cl)Cl)c(Cl)c(Cl)c1Cl`: “inactive”; `CC/C=C(\C)C=O`: “inactive”. Consider `CC(C)(C)c1cc(CCC(=O)OCCSCCOC(=O)CCc2cc(C(C)(C)C)c(O)c(C(C)(C)C)c2)cc(C(C)(C)C)c1O`, for which the Potency entry is “inactive”. Next, `c1ccc2occc2c1`: “inactive”.

`Oc1ccc(C2(c3ccc(O)c(C4CCCCC4)c3)CCCCC2)cc1C1CCCCC1`: the Potency entry is “inactive”.

As to `[Cl][Sc]([Cl])[Cl]`, the Potency result is “inactive”.

As for `COc1cc(/C=C/C(=O)CC(=O)/C=C/c2ccc(O)c(OC)c2)ccc1O`, the Potency result is “inactive”. Next, `C/C=C/C(=O)C1=C(C)C=CCC1(C)C`: “inactive”; `Cc1cccc2c1ccc1ccccc12`: “inactive”. Next, `Cc1ccc(S(=O)(=O)C(I)I)cc1`: “inactive”. Next, `CC(Cc1ccc(O)c(O)c1)C(C)Cc1ccc(O)c(O)c1` (stereo not given): “inactive”; `CC(O)(c1ccc(Cl)cc1)c1ccc(Cl)cc1`: “inactive”; `O=c1[nH]cccc1O`: “inactive”. Take `O=S(=O)(c1ccc(OCc2ccccc2)cc1)c1ccccc1O`: the Potency entry is “inactive”.

Turning to `CC1(C)[C@H]2CC[C@]1(C)C(=O)C2`, the Potency entry was “inactive”. In the case of `O=C1CCC(=O)N1`, the Potency entry is “inactive”.

For `CC(=O)Nc1ccc(N=Nc2cc(C)ccc2O)cc1`, the Potency was 4.33 µM (active).
